# Where a name gives a salt, the structure may show the parent alone. Among all 2,100 compounds or so, about 180 (8.6%) showed an effect of 50% or more. This is one part of a sample in which strong results are shown more often than they occur.
# Tested on: MOLM1 and UCSD/AML1 (averaged)
# Experiment: cell viability relative to DMSO control (POC); higher = less growth inhibition
# Details: 1 µM; 72 h
# Method: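 Primary viability screen in the 3q26 EVI1-high AML cell lines MOLM1 and UCSD/AML1 (1.5e3 cells/well, 384-well), compounds at 1 uM for 72 h. ATP CellTiter-Glo read-out given as percent of viable cells over DMSO control (POC), averaged over duplicates. DMSO was the negative control and 5 uM etoposide the positive control. This mapping covers the MicroSource Spectrum and Selleck anticancer libraries (drug names).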
row,Structure (SMILES),cell viability [%]
1,CC(C)CCCC(C)C1CCC2C3=CCC4CC(O)CCC4(C)C3CCC21C (stereo not given),93
2,COC(=O)CC[C@@H](C)[C@H]1CC[C@H]2[C@@H]3CC[C@@H]4C[C@H](O)CC[C@]4(C)[C@H]3C[C@H](O)[C@]12C,97.4
3,N=C(N)NCCCCNC(=N)N,102
4,COc1ccc(-c2coc3c(O)c(O)c(OC)cc3c2=O)cc1,111
5,COc1c(O)cc2c(-c3ccccc3)cc(=O)oc2c1OC,92.8
6,COC(=O)Nc1nc2cc(Sc3ccccc3)ccc2[nH]1,41.9
7,CCCSc1ccc2[nH]c(NC(=O)OC)nc2c1,12.4
8,COC(=O)[C@@H]1OC(=O)C2OC23[C@@]1(C)CCC1[C@]2(C)C(C[C@@H](O)[C@]13C)C(C)(C)[C@H](OC(C)=O)C[C@@H]2OC(C)=O (stereo not given in full),111
9,O=C(O)CCCN1C(=O)c2cccc3cccc(c23)C1=O,103
10,COc1cc2cc3c4cc(OC)c(OC)cc4cc[n+]3c(C)c2cc1OC,99.6
11,C[C@H]1[C@H](C)CC[C@]2(C(=O)O)CC[C@]3(C)C(=CC[C@@H]4[C@@]5(C)C[C@@H](O)[C@H](O)[C@@](C)(CO)[C@@H]5[C@H](O)C[C@]43C)[C@H]12,86.8
12,O=C(Nc1ccccc1-c1cn2c(CN3CCNCC3)csc2n1)c1cnc2ccccc2n1,95.6
13,COc1cc(OC)c2c(=O)c(-c3ccc4c(c3)OCO4)coc2c1,127
14,"COC(=O)C[C@H]1C(C)(C)[C@@H](O)[C@@H]2CC3=C4CC(O)O[C@@H](c5ccoc5)[C@]4(C)CCC3[C@@]1(C)C2=O (stereo partly drawn) [3,16-DIDEOXYMEXICANOLIDE-3beta-DIOL]",86.1
15,C#Cc1cccc(Nc2ncnc3cc(OC)c(OCCCCCCC(=O)NO)cc23)c1,22.2
16,C#Cc1cccc(Nc2ncnc3cc(OCCOC)c(OCCO)cc23)c1,65.1
17,C#Cc1cccc(Nc2ncnc3cc(OCCOC)c(OCCO)cc23)c1 [OSI-420 (Desmethyl Erlotinib)],42.9
18,COc1cc2ncnc(Nc3cccc(Br)c3)c2cc1OC,61.8
19,COc1cc2c(N3CCN(C(=O)Nc4ccc(OC(C)C)cc4)CC3)ncnc2cc1OCCCN1CCCCC1 [Tandutinib (MLN518)],73.6
20,COc1ccc(-c2cc(=O)c3c(O)cc(OC)cc3o2)cc1,110
21,CC(=O)C12OC(C)(c3ccccc3)OC1CC1C3CCC4=CC(=O)CCC4(C)C3CCC12C (stereo not given),89.4
22,CCC(C)C(=O)OC1[C@@H]2CC3=C4CC(=O)O[C@@H](c5ccoc5)[C@]4(C)CCC3[C@@](C)(C2=O)[C@@H](CC(=O)OC)C1(C)C (stereo not given in full),99.4
23,"CC(C)CCC[C@@H](C)[C@H]1CC[C@H]2[C@@H]3C[C@@H](O)[C@@]4(O)C[C@@H](O)CC[C@]4(C)[C@H]3CC[C@]12C [CHOLESTAN-3beta,5alpha,6beta-TRIOL]",102
24,CC(=O)O[C@H]1CC[C@]2(C)C(C[C@@H](OC(C)=O)[C@]3(C)C4=CC(=O)O[C@H](c5ccoc5)[C@@]4(C)CCC23)C1(C)C (stereo partly drawn) [3-DEOXO-3beta-ACETOXYDEOXYDIHYDROGEDUNIN],92.3

row,Structure (SMILES),cell viability [%]
1,CC(C)c1cc(-c2n[nH]c(=O)n2-c2ccc3c(ccn3C)c2)c(O)cc1O [Ganetespib (STA-9090)],2.49
2,CC(=O)O[C@H]1C[C@@H](O)C(C)(C)[C@@H]2C[C@@H](OC(C)=O)[C@]3(C)[C@H](CC[C@@]4(C)[C@@H](c5ccoc5)OC(=O)[C@H]5O[C@@]534)[C@@]12C,104
3,O=c1cc(-c2ccccc2)oc2cc(O)c(O)cc12,96.6
4,COc1cc(Nc2ncc3c(n2)-c2ccc(Cl)cc2C(c2c(F)cccc2OC)=NC3)ccc1C(=O)O [MLN8237 (Alisertib)],49.6
5,C=C1[C@H]2CC[C@@]3(C)[C@H](c4ccoc4)OC(=O)C[C@]13O[C@H]1C[C@H](O)C(C)(C)[C@H](CC(=O)OC)[C@]12C [3-DEOXY-3beta-HYDROXYANGOLENSIC ACID METHYL ESTER],97.7
6,C[C@@H]1CC[C@@]2(OC1)O[C@H]1C[C@H]3[C@@H]4CC=C5C[C@@H](O)CC[C@]5(C)[C@H]4CC[C@]3(C)[C@H]1[C@@H]2C,93.7
7,O=c1cc(-c2ccc(O)cc2)oc2cc(O[C@@H]3O[C@H](CO)[C@@H](O)[C@H](O)[C@H]3O)cc(O)c12,104
8,O=C(O)c1cc2ccccc2[nH]1,118
9,O=C(O)CCCc1ccccc1,90.8
10,O=C(O)CCC(=O)c1ccc(-c2ccccc2)cc1,93.4
11,O=C(O)CCc1nc(-c2ccccc2)c(-c2ccccc2)o1,45.5
12,C[C@]1(O)C[C@@H](c2nc(-c3ccc4ccc(-c5ccccc5)nc4c3)c3c(N)nccn32)C1 [OSI-906 (Linsitinib)],100
13,O=C(Nc1cccc(Cl)c1)Nc1ncc(CCNc2ncnc3ccsc23)s1 [SNS-314 Mesylate],60
14,CC1(C)[C@@H](O[C@H]2O[C@H](C(=O)O)[C@@H](O)[C@H](O)[C@H]2O[C@@H]2O[C@H](C(=O)O)[C@@H](O)[C@H](O)[C@H]2O)CC[C@]2(C)[C@H]3C(=O)C=C4[C@@H]5C[C@@](C)(C(=O)O)CC[C@]5(C)CC[C@@]4(C)[C@]3(C)CC[C@@H]12,96.4
15,COc1cc(/C=C/C(=O)O)cc(OC)c1OC,118
16,COc1cc([C@@H]2c3cc4c(cc3[C@@H](O[C@@H]3O[C@@H]5CO[C@@H](c6cccs6)O[C@H]5[C@H](O)[C@H]3O)[C@H]3COC(=O)[C@H]23)OCO4)cc(OC)c1O,27.5
17,COc1cc([C@@H]2c3cc4c(cc3[C@@H](O[C@@H]3O[C@@H]5CO[C@@H](c6cccs6)O[C@H]5[C@H](O)[C@H]3O)[C@H]3COC(=O)[C@H]23)OCO4)cc(OC)c1O [Teniposide (Vumon)],12.4
18,COc1cc([C@@H]2c3cc4c(cc3[C@@H](O[C@@H]3O[C@@H]5CO[C@@H](C)O[C@H]5[C@H](O)[C@H]3O)[C@H]3COC(=O)[C@H]23)OCO4)cc(OC)c1O,59.4
19,C[C@@H]1CC[C@@]2(OC1)O[C@H]1C[C@H]3[C@@H]4CC[C@H]5C[C@@H](O)CC[C@]5(C)[C@H]4CC[C@]3(C)[C@H]1[C@@H]2C,97.1
20,CCC[C@H](NC(=O)/C(C#N)=C/c1cccc(Br)n1)c1ccccc1,57.8
21,COc1ccc(C=CC(=O)O)cc1OC,106
22,CC(=O)c1c(O)cc(O)cc1O,106
23,O=C(O)C(=O)O.[NH-]C1CCCCC1[NH-].[Pt+2] (stereo not given) [Oxaliplatin (Eloxatin)],41.3
24,O=C(NC1CCCCC1)NC1CCCCC1,120

row,Structure (SMILES),cell viability [%]
1,CC(C)=CCOc1cc2oc(=O)ccc2cc1O,98
2,O=c1cc(-c2cc(O)c(O)c(O)c2)oc2cc(O)cc(O)c12,106
3,COC(=O)C[C@H]1C2(C)CC34OC5(C)O[C@@]6([C@H](OC(C)=O)C(OC(C)=O)[C@]7(C)C(/C(=C(/O)C(C)C)C(=O)O[C@H]7c7ccoc7)[C@@]6(O5)[C@H](OC(C)=O)[C@@]3(O)C2OC(=O)C(C)C)[C@]14C (stereo not given in full),102
4,O=C(N[C@H](CO)[C@H](O)c1ccc([N+](=O)[O-])cc1)C(Cl)Cl,101
5,CCCCCCCCCCCCCCCC(=O)OC[C@@H](NC(=O)C(Cl)Cl)[C@H](O)c1ccc([N+](=O)[O-])cc1,96.2
6,O=C(O)CCC(=O)OC[C@@H](NC(=O)C(Cl)Cl)[C@H](O)c1ccc([N+](=O)[O-])cc1,40.2
7,C[C@@H]1CC[C@@]23CCC4(C)[C@@](C=CC5[C@@]6(C)CCC(=O)C(C)(C)C6CC[C@]54C)(OC2=O)C3[C@H]1C (stereo not given in full),95.6
8,Oc1cc(O)c2c(c1)O[C@H](c1cc(O)c(O)c(O)c1)[C@H](O)C2,97.9
9,COc1ccc2c(c1)OC[C@@H](Cc1ccc(OC)c(OC)c1)[C@@H]2O,82.3
10,CCCCCC/C=C\CCCCCCCc1cccc(O)c1C(=O)O,81.2
11,CC(=O)O[C@H]1CC[C@@]2(C)[C@H](CC[C@@H]3[C@@H]2CC[C@]2(C)[C@@H]4[C@H](C[C@@H]32)O[C@]2(CC[C@@H](C)CO2)[C@H]4C)C1,94.2
12,COC1=C2C[C@@H](C)C[C@H](OC)[C@H](O)[C@@H](C)/C=C(\C)[C@H](OC(N)=O)[C@@H](OC)/C=C\C=C(/C)C(=O)NC(=CC1=O)C2=O [Geldanamycin],0.865
13,C=CCNC1=C2C[C@@H](C)C[C@H](OC)[C@H](O)[C@@H](C)/C=C(\C)[C@H](OC(N)=O)[C@@H](OC)/C=C\C=C(/C)C(=O)NC(=CC1=O)C2=O [17-AAG (Tanespimycin)],29.1
14,CO[C@H]1/C=C\C=C(/C)C(=O)NC2=CC(=O)C(NCCN(C)C)=C(C[C@@H](C)C[C@H](OC)[C@H](O)[C@@H](C)/C=C(\C)[C@@H]1OC(N)=O)C2=O [17-DMAG HCl (Alvespimycin)],2.31
15,C=C1[C@@H]([C@@]2(C)C=CC(=O)C(C)(C)[C@@H]2CC(=O)OC)CC[C@@]2(C)[C@H](c3ccoc3)OC(=O)[C@H]3O[C@]132,102
16,COC1=CC(=O)C=C(OC)C1=O,91.5
17,COc1cc(OC)c(C(C)=O)c(O)c1C,111
18,CN[C@@H](C)C(=O)N[C@H]1CN(C(=O)CC(C)C)CC[C@H]2CC[C@@H](C(=O)NC(c3ccccc3)c3ccccc3)N2C1=O,68.5
19,CON,109
20,CC(=O)OC/C=C(\C)CC/C=C(\C)CC/C=C(\C)CC/C=C(\C)CC/C=C(\C)CC/C=C(\C)CC/C=C(\C)CC/C=C(\C)CCC=C(C)C,106
21,O=C1C=C2CC3(O)COc4c(ccc(O)c4O)C3=C2C=C1O (stereo not given),97.6
22,Cc1c2oc3c(C)ccc(C(=O)N[C@@H]4C(=O)N[C@H](C(C)C)C(=O)N5CCC[C@H]5C(=O)N(C)CC(=O)N(C)[C@@H](C(C)C)C(=O)O[C@@H]4C)c3nc-2c(C(=O)N[C@@H]2C(=O)N[C@H](C(C)C)C(=O)N3CCC[C@H]3C(=O)N(C)CC(=O)N(C)[C@@H](C(C)C)C(=O)O[C@@H]2C)c(N)c1=O,1.96

# — the supplement of paper PMC11150407
